Reference: the supplement of paper PMC10515830
Where a name gives a salt, the structure may show the parent alone.

Experiments:
Details in all cases: 10 µM; exposure time 6 h
[1] = tested on: Danio rerio larvae (5 dpf); test: difference in excitability vs DMSO (percentage points); higher = more excitable than DMSO
Procedure, shortened: (§1)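 Wild-type 5 dpf zebrafish larvae in 96-well plates were given 100 µL egg water containing library compound at 10 µM final for 6 h. After 3 h of exposure, plates at 28.5 ℃ were photographed every 6 s during a 3-h programme of moving lines and 100 ms, 400Hz tones. Z-LaP Tracker (a DeepLabCut model) quantified each behaviour, averaged over 48 larvae per compound. Values are the compound mean minus the DMSO-vehicle control, in percentage points.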

[2] = tested on: Danio rerio larvae (5 dpf); test: difference in startle response vs DMSO (percentage points); higher = stronger startle than DMSO
Procedure, shortened: as §1

[3] = tested on: Danio rerio larvae (5 dpf); test: difference in activity during first hour vs DMSO (percentage points); higher = more activity than DMSO
Procedure, shortened: as §1

[4] = tested on: Danio rerio larvae (5 dpf); test: difference in habituation to acoustic stimuli vs DMSO (percentage points); higher = more habituation than DMSO
Procedure, shortened: as §1

[5] = tested on: Danio rerio larvae (5 dpf); test: difference in combined optomotor response to red, green and blue moving lines vs DMSO (percentage points); higher = stronger optomotor response than DMSO
Procedure, shortened: as §1

O=C(O)CCCN1CCC(O[C@@H](c2ccc(Cl)cc2)c2ccccn2)CC1 [Bepotastine (besylate)]
difference in excitability [1]: 13.3
difference in startle response [2]: 3.74
difference in activity during first hour [3]: 0.00178
difference in habituation to acoustic stimuli [4]: 0.195
difference [5]: 1.29

O=C1CCCC(=O)C1C(=O)c1ccc(C(F)(F)F)cc1[N+](=O)[O-] [Nitisinone]
difference in excitability [1]: -4.15
difference in startle response [2]: -6.23
difference in activity during first hour [3]: 19.7
difference in habituation to acoustic stimuli [4]: -0.151
difference [5]: 0.618

CCOC(=O)C1=C[C@@H](OC(CC)CC)[C@H](NC(C)=O)[C@@H](N)C1 [Oseltamivir (phosphate)]
difference in excitability [1]: 1.51
difference in startle response [2]: 3.38
difference in activity during first hour [3]: 8.28
difference in habituation to acoustic stimuli [4]: -5.42
difference [5]: 3.62

OCc1cc(C(O)CNCCCCCCOCCCCc2ccccc2)ccc1O (stereo not given) [Salmeterol (xinafoate)]
difference in excitability [1]: 12.9
difference in startle response [2]: -5.05
difference in activity during first hour [3]: 20.1
difference in habituation to acoustic stimuli [4]: -7.62
difference [5]: 7.79

CCC(=O)O[C@]1(C(=O)SCF)[C@H](C)C[C@H]2[C@@H]3C[C@H](F)C4=CC(=O)C=C[C@]4(C)[C@@]3(F)[C@@H](O)C[C@@]21C [Fluticasone Propionate]
difference in excitability [1]: -4.47
difference in startle response [2]: -3.21
difference in activity during first hour [3]: 11.5
difference in habituation to acoustic stimuli [4]: 1.17
difference [5]: 14.7

CN(C)CC[C@@H](c1ccc(Cl)cc1)c1ccccn1 [Dexchlorpheniramine (maleate)]
difference in excitability [1]: 5.44
difference in startle response [2]: 3.98
difference in activity during first hour [3]: -18.8
difference in habituation to acoustic stimuli [4]: 1.79
difference [5]: -3.17

CO[C@H]1/C=C/O[C@@]2(C)Oc3c(C)c(O)c4c(O)c(c(/C=N/N5CCN(C)CC5)c(O)c4c3C2=O)NC(=O)/C(C)=C\C=C\[C@H](C)[C@H](O)[C@@H](C)[C@@H](O)[C@@H](C)[C@H](OC(C)=O)[C@@H]1C [Rifampicin]
difference in excitability [1]: 2.43
difference in startle response [2]: 2.9
difference in activity during first hour [3]: 8.79
difference in habituation to acoustic stimuli [4]: -1.68
difference [5]: -3.29

CN1C(C(=O)Nc2ccccn2)=C(O)c2ccccc2S1(=O)=O [Piroxicam]
difference in excitability [1]: 12.1
difference in startle response [2]: 0.219
difference in activity during first hour [3]: 4.07
difference in habituation to acoustic stimuli [4]: -1.73
difference [5]: -0.889

CNCC(O)c1ccc(OC(=O)C(C)(C)C)c(OC(=O)C(C)(C)C)c1 (stereo not given) [Dipivefrin (hydrochloride)]
difference in excitability [1]: -3.61
difference in startle response [2]: -15.1
difference in activity during first hour [3]: 46.2
difference in habituation to acoustic stimuli [4]: -2.07
difference [5]: 2.48

CCC(C)(C)C(=O)O[C@H]1C[C@@H](C)C=C2C=C[C@H](C)[C@H](CC[C@@H]3C[C@@H](O)CC(=O)O3)[C@H]21 [Simvastatin]
difference in excitability [1]: 6.26
difference in startle response [2]: -2.42
difference in activity during first hour [3]: 9.76
difference in habituation to acoustic stimuli [4]: 1.77
difference [5]: 2.53

Clc1ccc2nsnc2c1NC1=NCCN1 [Tizanidine (hydrochloride)]
difference in excitability [1]: 1.85
difference in startle response [2]: 4.3
difference in activity during first hour [3]: -8.71
difference in habituation to acoustic stimuli [4]: 1.04
difference [5]: -0.822

CCCCC1=NC2(CCCC2)C(=O)N1Cc1ccc(-c2ccccc2-c2nnn[nH]2)cc1 [Irbesartan]
difference in excitability [1]: 5.86
difference in startle response [2]: -3.98
difference in activity during first hour [3]: 6.09
difference in habituation to acoustic stimuli [4]: -4.93
difference [5]: 5.61

Cc1cccc(CN2CCN(C(c3ccccc3)c3ccc(Cl)cc3)CC2)c1 (stereo not given) [Meclizine (hydrochloride)]
difference in excitability [1]: 6.31
difference in startle response [2]: -8.4
difference in activity during first hour [3]: 21.1
difference in habituation to acoustic stimuli [4]: -9.92
difference [5]: -14.3

C#C[C@]1(O)CC[C@H]2[C@@H]3CCC4=CC(=O)CC[C@@H]4[C@H]3C(=C)C[C@@]21CC [Etonogestrel]
difference in excitability [1]: 12.2
difference in startle response [2]: -2.36
difference in activity during first hour [3]: 0.0241
difference in habituation to acoustic stimuli [4]: -5.37
difference [5]: 10.4

CC(CN(C)C)CN1c2ccccc2CCc2ccccc21 (stereo not given) [Trimipramine (maleate)]
difference in excitability [1]: 12.5
difference in startle response [2]: -3.72
difference in activity during first hour [3]: -0.632
difference in habituation to acoustic stimuli [4]: -5.79
difference [5]: 0.935

CO/N=C1\C[C@]2(C[C@@H]3C[C@@H](C/C=C(\C)C[C@@H](C)/C=C/C=C4\CO[C@@H]5[C@H](O)C(C)=C[C@@H](C(=O)O3)[C@]45O)O2)O[C@H](/C(C)=C/C(C)C)[C@H]1C [Moxidectin]
difference in excitability [1]: 8.4
difference in startle response [2]: -9.21
difference in activity during first hour [3]: -23
difference in habituation to acoustic stimuli [4]: -11.5
difference [5]: -17

FCOC(C(F)(F)F)C(F)(F)F [Sevoflurane]
difference in excitability [1]: -1.7
difference in startle response [2]: 2.93
difference in activity during first hour [3]: 0.0224
difference in habituation to acoustic stimuli [4]: 4.17
difference [5]: -3.43

Cc1[nH]cnc1CN1CCc2c(c3ccccc3n2C)C1=O [Alosetron (hydrochloride)]
difference in excitability [1]: -3.91
difference in startle response [2]: 3.08
difference in activity during first hour [3]: 8.78
difference in habituation to acoustic stimuli [4]: 3.46
difference [5]: 8.63

CC[C@]1(O)C[C@H]2CN(CCc3c([nH]c4ccccc34)[C@@](C(=O)OC)(c3cc4c(cc3OC)N(C=O)[C@H]3[C@@](O)(C(=O)OC)[C@H](OC(C)=O)[C@]5(CC)C=CCN6CC[C@]43[C@@H]65)C2)C1 [Vincristine (sulfate)]
difference in excitability [1]: 3.18
difference in startle response [2]: 3.21
difference in activity during first hour [3]: -4.31
difference in habituation to acoustic stimuli [4]: -2.03
difference [5]: 1.46

COc1ccc(NC(=O)c2ccc(C(=N)N(C)C)cc2)c(C(=O)Nc2ccc(Cl)cn2)c1 [Betrixaban]
difference in excitability [1]: 11.6
difference in startle response [2]: 2.94
difference in activity during first hour [3]: 2.19
difference in habituation to acoustic stimuli [4]: 5.98
difference [5]: 7.59

Brc1c(NC2=NCCN2)ccc2nccnc12 [Brimonidine (tartrate)]
difference in excitability [1]: -0.928
difference in startle response [2]: -0.293
difference in activity during first hour [3]: -14.2
difference in habituation to acoustic stimuli [4]: 3.89
difference [5]: 10.9

CCOC(=O)C1=C(C)NC(C)=C(C(=O)OC)C1c1cccc(Cl)c1Cl (racemic) [(±)-Felodipine]
difference in excitability [1]: 0.706
difference in startle response [2]: -2.36
difference in activity during first hour [3]: -22.2
difference in habituation to acoustic stimuli [4]: -10.8
difference [5]: -16.5
